Source: the supplement of paper PMC6555819

How the values were obtained:
Experiment in all cases: PBM binding z-score (relative to random genomic background probes); higher = stronger binding; sequences stand for … in GC…GCGATTGACAGCGTAGAATGAAGG
[1] = tested on: FXR:RXRa (NR concentration 270 nM, RXRa partner concentration 90 nM)
How it was run: (§1)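 Each nuclear receptor dimer, without ligand, was incubated for 1 h on custom Agilent 4×180K protein-binding microarrays. Binding was detected with antibodies against each partner (one per run), and scanned fluorescence was regression-normalized. The binding z-scores are referenced to random human genomic background probes.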

[2] = tested on: LXRa:RXRa (NR concentration 270 nM, RXRa partner concentration 90 nM)
How it was run: as §1

[3] = tested on: LXRa homodimer (NR concentration 270 nM)
How it was run: as §1

[4] = tested on: LXRb:RXRa (NR concentration 270 nM, RXRa partner concentration 90 nM)
How it was run: as §1

[5] = tested on: LXRb homodimer (NR concentration 270 nM)
How it was run: as §1

[6] = tested on: PPARa:RXRa (NR concentration 270 nM, RXRa partner concentration 90 nM)
How it was run: as §1

[7] = tested on: PPARg:RXRa (NR concentration 180 nM, RXRa partner concentration 90 nM)
How it was run: as §1

[8] = tested on: PPARg:RXRa 270nM:90nM, anti-RXR (NR concentration 270 nM, RXRa partner concentration 90 nM)
How it was run: as §1

[9] = tested on: PPARg:RXRa 30nM:10nM, anti-RXR (NR concentration 30 nM, RXRa partner concentration 10 nM)
How it was run: as §1

[10] = tested on: PPARg:RXRa 90nM:30nM, anti-RXR (NR concentration 90 nM, RXRa partner concentration 30 nM)
How it was run: as §1

[11] = tested on: PPARg:RXRa DBDmut IVT, anti-RXR (DBD mutation: RXRa K156A/R161A, NR concentration 270 nM, RXRa partner concentration 90 nM)
How it was run: as §1

[12] = tested on: PPARg:RXRa IVT, anti-PPARg (NR concentration 270 nM, RXRa partner concentration 90 nM)
How it was run: as §1

[13] = tested on: PPARg DBDmut:RXRa IVT, anti-PPARg (DBD mutation: PPARg1 K132A/R137A, NR concentration 270 nM, RXRa partner concentration 90 nM)
How it was run: as §1

[14] = tested on: PPARg DBDmut IVT, anti-PPARg (DBD mutation: PPARg1 K132A/R137A, NR concentration 270 nM)
How it was run: as §1

[15] = tested on: PPARg homodimer (NR concentration 180 nM)
How it was run: as §1

[16] = tested on: PXR:RXRa (NR concentration 270 nM, RXRa partner concentration 90 nM)
How it was run: as §1

[17] = tested on: PXR homodimer (NR concentration 270 nM)
How it was run: as §1

[18] = tested on: RARa:RXR (NR concentration 270 nM, RXRa partner concentration 90 nM)
How it was run: as §1

[19] = tested on: RARa homodimer (NR concentration 270 nM)
How it was run: as §1

[20] = tested on: RARb:RXRa (NR concentration 270 nM, RXRa partner concentration 90 nM)
How it was run: as §1

Sequence: GCGACTGGGGCCTCAGCAGGTTACCATAACTTAA
- PBM binding z-score [1]: -0.561
- PBM binding z-score [2]: -0.698
- PBM binding z-score [3]: -0.704
- PBM binding z-score [4]: -0.145
- PBM binding z-score [5]: -1.25
- PBM binding z-score [6]: -0.221
- PBM binding z-score [7]: -0.306
- PBM binding z-score [8]: -0.849
- PBM binding z-score [9]: -0.842
- PBM binding z-score [10]: -0.966
- PBM binding z-score [11]: -0.00241
- PBM binding z-score [12]: -0.47
- PBM binding z-score [13]: -1.2
- PBM binding z-score [14]: -1.98
- PBM binding z-score [15]: -0.186
- PBM binding z-score [16]: -0.277
- PBM binding z-score [17]: -0.863
- PBM binding z-score [18]: 0.0865
- PBM binding z-score [19]: -1.06
- PBM binding z-score [20]: 0.0626

Sequence: TCAGACAGATGAAGGTAACTCAGGTACGCAGTCG
- PBM binding z-score [1]: 0.719
- PBM binding z-score [2]: 0.98
- PBM binding z-score [3]: -0.272
- PBM binding z-score [4]: 0.763
- PBM binding z-score [5]: -0.545
- PBM binding z-score [6]: 0.832
- PBM binding z-score [7]: 0.832
- PBM binding z-score [8]: 2.06
- PBM binding z-score [9]: 4.27
- PBM binding z-score [10]: 3.3
- PBM binding z-score [11]: 2.29
- PBM binding z-score [12]: 0.179
- PBM binding z-score [13]: -0.273
- PBM binding z-score [14]: -0.478
- PBM binding z-score [15]: 0.326
- PBM binding z-score [16]: 0.521
- PBM binding z-score [17]: 0.216
- PBM binding z-score [18]: 0.684
- PBM binding z-score [19]: 0.265
- PBM binding z-score [20]: 0.227

Sequence: TCTGCTAGGTCGACGATGGTCAGCTAATCTGCTA
- PBM binding z-score [1]: -0.0207
- PBM binding z-score [2]: 0.0577
- PBM binding z-score [3]: -1.03
- PBM binding z-score [4]: -0.332
- PBM binding z-score [5]: -1.02
- PBM binding z-score [6]: 0.202
- PBM binding z-score [7]: -0.26
- PBM binding z-score [8]: 0.642
- PBM binding z-score [9]: 1.2
- PBM binding z-score [10]: 0.698
- PBM binding z-score [11]: 1.12
- PBM binding z-score [12]: 0.905
- PBM binding z-score [13]: -0.448
- PBM binding z-score [14]: -0.108
- PBM binding z-score [15]: -1.39
- PBM binding z-score [16]: -0.185
- PBM binding z-score [17]: -1.16
- PBM binding z-score [18]: 0.0229
- PBM binding z-score [19]: -1.42
- PBM binding z-score [20]: 1.16

Sequence: TCTTGTAGATCAACTGGAGGTTAAGAAAGATCGA
- PBM binding z-score [1]: 0.425
- PBM binding z-score [2]: 1.71
- PBM binding z-score [3]: 1.03
- PBM binding z-score [4]: 1.22
- PBM binding z-score [5]: -0.276
- PBM binding z-score [6]: 1.53
- PBM binding z-score [7]: -0.287
- PBM binding z-score [8]: 1.31
- PBM binding z-score [9]: 2.76
- PBM binding z-score [10]: 1.89
- PBM binding z-score [11]: 1.68
- PBM binding z-score [12]: 0.919
- PBM binding z-score [13]: 0.402
- PBM binding z-score [14]: 0.432
- PBM binding z-score [15]: -0.255
- PBM binding z-score [16]: 0.704
- PBM binding z-score [17]: -0.291
- PBM binding z-score [18]: 1.13
- PBM binding z-score [19]: -0.0829
- PBM binding z-score [20]: 0.631

Sequence: AATATTAGTTGAGACGAGGGCAACCGATAGGTTG
- PBM binding z-score [1]: 0.383
- PBM binding z-score [2]: 0.45
- PBM binding z-score [3]: 0.595
- PBM binding z-score [4]: 0.306
- PBM binding z-score [5]: 0.174
- PBM binding z-score [6]: 0.507
- PBM binding z-score [7]: 0.897
- PBM binding z-score [8]: 0.51
- PBM binding z-score [9]: 0.0399
- PBM binding z-score [10]: 0.408
- PBM binding z-score [11]: 0.326
- PBM binding z-score [12]: 0.882
- PBM binding z-score [13]: 0.648
- PBM binding z-score [14]: 0.786
- PBM binding z-score [15]: 1.36
- PBM binding z-score [16]: 1.71
- PBM binding z-score [17]: 1.48
- PBM binding z-score [18]: 1.4
- PBM binding z-score [19]: 2.43
- PBM binding z-score [20]: 1.26

Sequence: TCTTGTAGATCAAGAGAGGTTAAGAAAGTGCGCT
- PBM binding z-score [1]: 0.516
- PBM binding z-score [2]: 3.28
- PBM binding z-score [3]: 0.0219
- PBM binding z-score [4]: 1.46
- PBM binding z-score [5]: -0.672
- PBM binding z-score [6]: 1.44
- PBM binding z-score [7]: -0.217
- PBM binding z-score [8]: 1.2
- PBM binding z-score [9]: 2.19
- PBM binding z-score [10]: 1.72
- PBM binding z-score [11]: 0.899
- PBM binding z-score [12]: 0.319
- PBM binding z-score [13]: -0.033
- PBM binding z-score [14]: -0.382
- PBM binding z-score [15]: -0.0736
- PBM binding z-score [16]: 2.95
- PBM binding z-score [17]: 0.139
- PBM binding z-score [18]: 1.6
- PBM binding z-score [19]: -0.753
- PBM binding z-score [20]: 0.635

Sequence: GCTGCTAGGTCAACTGATGTTCAGCTAAAGCTCG
- PBM binding z-score [1]: 4.01
- PBM binding z-score [2]: 2.78
- PBM binding z-score [3]: 0.062
- PBM binding z-score [4]: 1.95
- PBM binding z-score [5]: 0.048
- PBM binding z-score [6]: 3.71
- PBM binding z-score [7]: 2.89
- PBM binding z-score [8]: 3.07
- PBM binding z-score [9]: 0.613
- PBM binding z-score [10]: 1.86
- PBM binding z-score [11]: 4.93
- PBM binding z-score [12]: 4.11
- PBM binding z-score [13]: -0.364
- PBM binding z-score [14]: -1.06
- PBM binding z-score [15]: 1.1
- PBM binding z-score [16]: 1.64
- PBM binding z-score [17]: -0.723
- PBM binding z-score [18]: 2.27
- PBM binding z-score [19]: -0.512
- PBM binding z-score [20]: 4.32
